Measured values taken from PubChem BioAssay.
Records with an inconclusive call do not appear. The source made the active and inactive calls.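 Rule for the calls, unless noted: active = normalized viability below 100% at a tested concentration; inactive = the rest.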

Tests used:
[1] = viability loss in pontine glioma line – cell-based, SU-DIPG-XIII, MIPE4.0, CellTiter-Glo, qHTS, dose response (AID 1347061; cut-off not given, nearly all actives have AC50 up to about 37 µM;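 note: cells exposed to compound for 48 hours before readout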); details: CellTiter-Glo ATP luminescence
[2] = viability loss in pontine glioma line – cell-based, SU-DIPG-XIII, MIPE5.0, CellTiter-Glo, qHTS, dose response (AID 1347064; cut-off not given, nearly all actives have AC50 up to about 23 µM); details: CellTiter-Glo ATP luminescence
[3] = viability loss in pontine glioma line – cell-based, SU-DIPG-XXV, MIPE5.0, CellTiter-Glo, qHTS, dose response (AID 1347065; cut-off not given, nearly all actives have AC50 up to about 26 µM;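 note: cells exposed to compound for 48 hours before ATP readout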); details: CellTiter-Glo ATP luminescence
[4] = growth inhibition of DIPG cells – cell-based, MIPE4.0 library, CellTiter-Glo luminescence, qHTS (AID 1347066; cut-off not given, nearly all actives have AC50 up to about 30 µM;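 note: cells exposed to compound for 48 hours before readout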); details: SU-DIPG-VI viability, CellTiter-Glo ATP luminescence
[5] = JHH-DIPG-1 glioma cell viability, MIPE5.0 library, CellTiter-Glo luminescence, qHTS (AID 1347067; cut-off not given, nearly all actives have AC50 up to about 26 µM;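 note: cells exposed to compound for 48 hours before readout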); details: JHH-DIPG-1 glioma viability, CellTiter-Glo ATP luminescence
[6] = growth inhibition of DIPG cells – cell-based, MIPE5.0 library, qHTS (AID 1347068; cut-off not given, nearly all actives have IC50 up to about 30 µM); details: SU-DIPG-XXV viability
[7] = viability loss in pontine glioma line – cell-based, JHH-DIPG-1, MIPE4.0, CellTiter-Glo, qHTS, dose response (AID 1347062; cut-off not given, nearly all actives have AC50 up to about 27 µM;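 for AC50: cells exposed to compound for two days before readout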); details: JHH-DIPG-1 viability, CellTiter-Glo ATP luminescence
[8] = viability loss with induced miR-34 in A549 – imaging, A549 dox-inducible miR-34, nuclei and caspase counts, primary screen (AID 1347080;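 active = compounds whose cell count with miR-34 switched on is under 0.7 times the count with it off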); details: A549 miR-34 inducible, Hoechst nuclei count, 48 h
[9] = MELAS cybrid and Rieske KO viability enhancers – cell-based, MELAS cybrids, Rieske KO mouse fibroblasts, CellTiter-Glo, primary screen (AID 1508586;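 active = mean z-score across replicates of 1.96 or higher in either the MELAS or the Rieske mutant cell line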;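 note: z relative to plate mean and SD of compound and empty wells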); details: low glucose
[10] = viability loss in pontine glioma line – cell-based, SU-DIPG-IV, MIPE4.0, CellTiter-Glo, qHTS, dose response (AID 1347063; cut-off not given, nearly all actives have AC50 up to about 30 µM;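 note: compound exposure lasted 48 hours before the viability readout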); details: CellTiter-Glo ATP luminescence
[11] = compounds altering HSF1 focus formation in cells – imaging, Selleck Cancer Library (AID 1347162; in the data active = plate-normalised HSF1 focus index below about 0.46); details: human cells, HSF1 nuclear foci imaging, at 10 µM; SSMD: measured here: HSF1 foci SSMD mean; cell count: measured here: cell number; plate-normalised HSF1 focus index: stronger effect = lower value
[12] = drug combination growth inhibition, ovarian cancer – cell-based, oncology-focused library, rucaparib conditional, profiling panel (AID 1508598); details: patient-derived ovarian cancer cells, CellTiter-Glo viability, 144 h, stronger effect = lower value
[13] = stronger effect = lower value, cell number ratio, induced over uninduced
[14] = measured here: relative caspase fold change +Dox/-Dox
[15] = measured here: total cells with miR-34 induction, stronger effect = lower value
[16] = measured here: total cells without miR-34 induction
[17] = MELAS cybrid survival, CellTiter-Glo 48 h, stronger effect = higher value
[18] = Rieske KO mouse fibroblast survival, CellTiter-Glo 72 h
[19] = at 0.000305 µM, OCI-C5x cells, with rucaparib 10 µM, 100% = cells with rucaparib alone
[20] = at 0.000305 µM, OCI-C5x cells, without rucaparib
[21] = at 0.000305 µM, OCI-P5x cells, with rucaparib 20 µM, 100% = cells with rucaparib alone
[22] = at 0.000305 µM, OCI-P5x cells, without rucaparib
[23] = at 0.00122 µM, OCI-C5x cells, with rucaparib 10 µM, 100% = cells with rucaparib alone
[24] = at 0.00122 µM, OCI-C5x cells, without rucaparib
[25] = at 0.00122 µM, OCI-P5x cells, with rucaparib 20 µM, 100% = cells with rucaparib alone
[26] = at 0.00122 µM, OCI-P5x cells, without rucaparib
[27] = at 0.00488 µM, OCI-C5x cells, with rucaparib 10 µM, 100% = cells with rucaparib alone
[28] = at 0.00488 µM, OCI-C5x cells, without rucaparib
[29] = at 0.00488 µM, OCI-P5x cells, with rucaparib 20 µM, 100% = cells with rucaparib alone
[30] = at 0.00488 µM, OCI-P5x cells, without rucaparib
[31] = at 0.0195 µM, OCI-C5x cells, with rucaparib 10 µM, 100% = cells with rucaparib alone
[32] = at 0.0195 µM, OCI-C5x cells, without rucaparib
[33] = at 0.0195 µM, OCI-P5x cells, with rucaparib 20 µM, 100% = cells with rucaparib alone
[34] = at 0.0195 µM, OCI-P5x cells, without rucaparib
[35] = at 0.0781 µM, OCI-C5x cells, with rucaparib 10 µM, 100% = cells with rucaparib alone
[36] = at 0.0781 µM, OCI-C5x cells, without rucaparib
[37] = at 0.0781 µM, OCI-P5x cells, with rucaparib 20 µM, 100% = cells with rucaparib alone
[38] = at 0.0781 µM, OCI-P5x cells, without rucaparib
[39] = at 0.313 µM, OCI-C5x cells, with rucaparib 10 µM, 100% = cells with rucaparib alone
[40] = at 0.313 µM, OCI-C5x cells, without rucaparib
[41] = at 0.313 µM, OCI-P5x cells, with rucaparib 20 µM, 100% = cells with rucaparib alone
[42] = at 0.313 µM, OCI-P5x cells, without rucaparib
[43] = at 1.25 µM, OCI-C5x cells, with rucaparib 10 µM, 100% = cells with rucaparib alone
[44] = at 1.25 µM, OCI-C5x cells, without rucaparib
[45] = at 1.25 µM, OCI-P5x cells, with rucaparib 20 µM, 100% = cells with rucaparib alone
[46] = at 1.25 µM, OCI-P5x cells, without rucaparib
[47] = at 5 µM, OCI-C5x cells, with rucaparib 10 µM, 100% = cells with rucaparib alone
[48] = at 5 µM, OCI-C5x cells, without rucaparib
[49] = at 5 µM, OCI-P5x cells, with rucaparib 20 µM, 100% = cells with rucaparib alone
[50] = at 5 µM, OCI-P5x cells, without rucaparib

CS(=O)(=O)N(Cc1ccco1)CC(O)Cn1c2ccccc2c2ccccc21 (stereo not given)
inactive: outcome [1] | outcome [2] | outcome [3] | outcome [4] | outcome [5] | outcome [6]

CC(C)CN(C[C@@H](O)[C@H](Cc1ccccc1)NC(=O)O[C@H]1CCOC1)S(=O)(=O)c1ccc(N)cc1
1.32: fold change [8, 14]
inactive: outcome [1] | outcome [7] | outcome [4] | fold change [8, 13] 0.871 | z-score [9, 17] -0.00484
-0.0373: z-score [9, 18]
10200: cell count [8, 16]
8920: cell count [8, 15]

CC(=O)N1CCN(c2ccc(OCc3nn(C)c(C)c3-c3cccc4c(CCCOc5cc(C)c(Cl)c(C)c5)c(C(=O)O)n(Cc5cccnc5)c34)cc2)CC1
inactive: outcome [1]
active: AC50 [10] 23.5 µM | AC50 [4] 20.9 µM

CCOC(=O)N1c2ccc(C(F)(F)F)cc2[C@@H](N(Cc2cc(C(F)(F)F)cc(C(F)(F)F)c2)C(=O)OC)C[C@H]1CC
inactive: outcome [1] | outcome [2] | outcome [4] | outcome [5] | outcome [6]

O=C(NOC[C@H](O)CO)c1ccc(F)c(F)c1Nc1ccc(I)cc1F
3.29: SSMD [11]
2530: cell count [8, 15]
2470: cell count [8, 16]
7460: cell count [11]
2.04: fold change [8, 14]
active: AC50 [1] 1.05 µM | AC50 [7] 2.35 µM | viability [12, 21] 79.9% | viability [12, 22] 86.4% | viability [12, 25] 73.1% | viability [12, 26] 80% | viability [12, 29] 60% | viability [12, 30] 73.8% | viability [12, 32] 96.8% | viability [12, 33] 51.1% | viability [12, 34] 67.5% | viability [12, 36] 94.3% | viability [12, 37] 46.8% | viability [12, 38] 62.3% | viability [12, 39] 98.2% | viability [12, 40] 86.8% | viability [12, 41] 41% | viability [12, 42] 50.2% | viability [12, 43] 66.9% | viability [12, 44] 68.4% | viability [12, 45] 40.4% | viability [12, 46] 44.1% | viability [12, 47] 34.4% | viability [12, 48] 37.4% | viability [12, 49] 30.5% | viability [12, 50] 38.4%
inactive: outcome [4] | fold change [8, 13] 1.03 | plate-normalised HSF1 focus index [11] 1.21 | viability [12, 19] 115% | viability [12, 20] 103% | viability [12, 23] 110% | viability [12, 24] 103% | viability [12, 27] 111% | viability [12, 28] 101% | viability [12, 31] 111% | viability [12, 35] 120%

COc1ccc2cc(-c3nc(-c4ccc(S(C)=O)cc4)[nH]c3-c3ccncc3)ccc2c1 (stereo not given)
0.971: z-score [9, 18]
0.892: fold change [8, 14]
4.96: SSMD [11]
5750: cell count [8, 16]
inactive: outcome [1] | outcome [2] | outcome [4] | fold change [8, 13] 1.33 | plate-normalised HSF1 focus index [11] 1.27 | z-score [9, 17] -0.573 | viability [12, 19] 108% | viability [12, 20] 102% | viability [12, 21] 107% | viability [12, 22] 103% | viability [12, 24] 101% | viability [12, 25] 107% | viability [12, 26] 105% | viability [12, 27] 106% | viability [12, 29] 103% | viability [12, 32] 107% | viability [12, 35] 104% | viability [12, 36] 109% | viability [12, 39] 145% | viability [12, 40] 122% | viability [12, 43] 122% | viability [12, 44] 148% | viability [12, 45] 106% | viability [12, 47] 110% | viability [12, 48] 113%
6890: cell count [11]
active: AC50 [3] 14.8 µM | viability [12, 23] 95.3% | viability [12, 28] 95.5% | viability [12, 30] 96.1% | viability [12, 31] 96.9% | viability [12, 33] 91.1% | viability [12, 34] 90.7% | viability [12, 37] 95.6% | viability [12, 38] 95.1% | viability [12, 41] 87.7% | viability [12, 42] 93.7% | viability [12, 46] 84% | viability [12, 49] 26.6% | viability [12, 50] 26.9%
7650: cell count [8, 15]
